The record followed here is PubChem BioAssay (NCI).

Among the test systems are SR leukemia; RPMI-8226 leukemia; OVCAR-8 ovarian; OVCAR-5 ovarian; OVCAR-4 ovarian; SK-OV-3 ovarian; IGROV1 ovarian; OVCAR-3 ovarian; HS 578T breast; NCI/ADR-RES ovarian.
Test in all cases: NCI-60 one-dose screen, 48 h (100 = growth as untreated, 0 = no growth, -100 = all killed)
Common to all, as to conditions: 10 µM unless noted

Compounds without any hit were thinned out: in the full panel of roughly 83,000, 20% have a hit.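 Compound tested at a single concentration for 48 hours in 96-well plates; a percent growth value below 10 was scored as active.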 Values without a mark were called inactive. The source made the active and inactive calls.

On to `CC(=O)c1cc(Nc2cc(C)nc(N)n2)cc(C(C)=O)c1`, for which the growth in the experiment on SR leukemia was 35.8%; with RPMI-8226 leukemia it was 100%; with OVCAR-8 ovarian, 98.8%; in the experiment on OVCAR-5 ovarian, 91.6%; in the experiment on OVCAR-4 ovarian, 108%; with SK-OV-3 ovarian, 116%. Moreover, the growth is 91.7% in the experiment with IGROV1 ovarian, 112% in the experiment on OVCAR-3 ovarian, 94.6% in the experiment with HS 578T breast and 94% with NCI/ADR-RES ovarian.
Turning to `Nc1nc2c(c3cnccc13)C(c1ccc(Cl)c(Cl)c1)Cc1cnccc1-2` (stereo not given), the growth in the experiment on SR leukemia was 5.08% (active); in the experiment on RPMI-8226 leukemia, -5.48% (active); in the experiment with OVCAR-8 ovarian, 9.87% (active); with OVCAR-5 ovarian it was -1.65% (active); in the experiment on OVCAR-4 ovarian, 14.7%; in the experiment with SK-OV-3 ovarian, 2.34% (active). Also, the growth with IGROV1 ovarian was 7.84% (active); in the experiment on OVCAR-3 ovarian, -44.8% (active); in the experiment on HS 578T breast, 9.27% (active); in the experiment on NCI/ADR-RES ovarian it was -13.2% (active).
As for `C=C[C@]1(C)C=C2C(=O)[C@@]3(O)OC[C@@]4(CCCC(C)(C)C43O)C2(O)C(O)C1` (stereo not given in full), the growth is -14.4% (active) with SR leukemia; 15.2% in the experiment on RPMI-8226 leukemia; 58.3% in the experiment on OVCAR-8 ovarian; 120% with OVCAR-5 ovarian; 24.4% in the experiment on OVCAR-4 ovarian; 104% in the experiment with SK-OV-3 ovarian. The growth with IGROV1 ovarian was 107%; with OVCAR-3 ovarian, 16.3%; with HS 578T breast, 90.3%; in the experiment on NCI/ADR-RES ovarian it was 60.9%.
As to `CCCC(=O)Nc1ccccc1C(=O)O`, the growth with SR leukemia is 93.1%; in the experiment on RPMI-8226 leukemia it was 109%; in the experiment with OVCAR-8 ovarian it was 91.1%; in the experiment with OVCAR-5 ovarian, 99.5%; with OVCAR-4 ovarian, 101%; in the experiment on SK-OV-3 ovarian, 104%. In addition, the growth was 110% with IGROV1 ovarian, 94.7% in the experiment with OVCAR-3 ovarian, 102% with HS 578T breast and 96.3% with NCI/ADR-RES ovarian.
As for `CC1(C)CC(=O)C2=C(C1)Oc1nc(N)c(C#N)c(N)c1C2c1ccc(F)cc1` (stereo not given), the growth was 55.3% in the experiment with SR leukemia; 163% in the experiment on RPMI-8226 leukemia; 106% in the experiment with OVCAR-8 ovarian; 105% in the experiment with OVCAR-5 ovarian; 102% with OVCAR-4 ovarian; 115% in the experiment on SK-OV-3 ovarian. In addition, the growth with IGROV1 ovarian was 500%; in the experiment with OVCAR-3 ovarian, 121%; with HS 578T breast, 103%; in the experiment on NCI/ADR-RES ovarian, 122%.
Regarding `Nc1nc2c(c3cnccc13)C(c1cccc(Cl)c1)Cc1cnccc1-2` (stereo not given), the growth in the experiment on SR leukemia is 19.5%; in the experiment on RPMI-8226 leukemia, 8.24% (active); in the experiment with OVCAR-8 ovarian, 29.3%; in the experiment on OVCAR-5 ovarian, 40.4%; in the experiment with OVCAR-4 ovarian, 32.1%; in the experiment with SK-OV-3 ovarian, 32%. Also, the growth was 35.9% in the experiment on IGROV1 ovarian, 10.1% with OVCAR-3 ovarian, 38.9% in the experiment on HS 578T breast and 6.79% (active) with NCI/ADR-RES ovarian.
Turning to `COc1cc2ncnc(-n3ncc4cc(NC(=O)Nc5ccc(Cl)c(C)c5)ccc43)c2cc1OC`, the growth in the experiment on SR leukemia is 71.5%; in the experiment on RPMI-8226 leukemia, 96.8%; with OVCAR-8 ovarian, 110%; with OVCAR-5 ovarian, 109%; in the experiment on OVCAR-4 ovarian, 98.3%; with SK-OV-3 ovarian it was 119%. For the same molecule, the growth with IGROV1 ovarian was 96.2%; with OVCAR-3 ovarian it was 107%; in the experiment on HS 578T breast, 75.9%; with NCI/ADR-RES ovarian it was 98.7%.
`C#CCCCCCCC[C@@H]1OC(=O)[C@H]([C@@H](C)CC)NC(=O)[C@H]([C@@H](C)CC)NC(=O)CC(=O)[C@@H]1C`: the growth in the experiment on SR leukemia was 82.2%; in the experiment on RPMI-8226 leukemia, 89.4%; with OVCAR-8 ovarian, 101%; with OVCAR-5 ovarian, 90.6%; in the experiment with OVCAR-4 ovarian, 97.6%; in the experiment with SK-OV-3 ovarian, 103%. For the same molecule, the growth with IGROV1 ovarian is 89.5%; with OVCAR-3 ovarian, 101%; with HS 578T breast, 90.1%; in the experiment on NCI/ADR-RES ovarian it was 94.9%.
As to `CCCC(CCC)Oc1ccc(CCCC2=C(O)c3ccccc3C(=O)C2=O)cc1`, the growth with SR leukemia is 38.9%; in the experiment on RPMI-8226 leukemia, 22.5%; with OVCAR-8 ovarian it was 34.2%; with OVCAR-5 ovarian it was 17.2%; in the experiment on OVCAR-4 ovarian, 25.1%; in the experiment with SK-OV-3 ovarian, 37.5%. Also, the growth was 46.7% with IGROV1 ovarian, 40.8% in the experiment with OVCAR-3 ovarian, 34.6% in the experiment on HS 578T breast and 28.7% in the experiment with NCI/ADR-RES ovarian.
On to `O=C(NC1CCN(Cc2ccccc2)CC1)c1cc(-c2cccnc2)nc2ccc(Cl)cc12`, for which the growth in the experiment with SR leukemia was 23%; with RPMI-8226 leukemia it was 47.3%; in the experiment with OVCAR-8 ovarian it was 77.5%; in the experiment on OVCAR-5 ovarian it was 80.5%; with OVCAR-4 ovarian it was 70.5%; in the experiment on SK-OV-3 ovarian, 102%. Further, the growth in the experiment with IGROV1 ovarian was 80.5%; with OVCAR-3 ovarian, 94.4%; with HS 578T breast it was 83.4%; with NCI/ADR-RES ovarian it was 67%.
As to `CC(=O)Nc1nc(C)c(C(=O)N/N=C/N2CCCCC2)s1`, the growth with SR leukemia is 104%; in the experiment with RPMI-8226 leukemia it was 124%; in the experiment with OVCAR-8 ovarian, 103%; in the experiment with OVCAR-5 ovarian, 103%; in the experiment with OVCAR-4 ovarian, 121%; with SK-OV-3 ovarian, 103%. In addition, the growth was 9.23% (active) in the experiment on IGROV1 ovarian, 128% in the experiment with OVCAR-3 ovarian, 107% in the experiment on HS 578T breast and 104% with NCI/ADR-RES ovarian.
With `O=c1c2c(c3ccccc3n1-c1ccccc1)NC(=S)NC2c1ccccc1` (stereo not given), the growth is 108% with SR leukemia; 50.1% with RPMI-8226 leukemia; 106% in the experiment with OVCAR-8 ovarian; 102% with OVCAR-5 ovarian; 79.5% with OVCAR-4 ovarian; 95.1% in the experiment with SK-OV-3 ovarian. Further, the growth was 102% in the experiment on IGROV1 ovarian, 105% in the experiment on OVCAR-3 ovarian, 105% in the experiment on HS 578T breast and 109% in the experiment with NCI/ADR-RES ovarian.
Regarding `O=C(CCCC(=O)Nc1ccc(Cn2nnc3cc(Cl)c(Cl)cc32)cc1)Nc1ccc(CN2N=NC3C=C(Cl)C(Cl)=CC32)cc1` (stereo not given), the growth with SR leukemia is 79.2%; in the experiment on RPMI-8226 leukemia, 64.4%; in the experiment on OVCAR-8 ovarian, 76.3%; in the experiment with OVCAR-5 ovarian it was 95.8%; in the experiment with OVCAR-4 ovarian it was 65.6%; in the experiment with SK-OV-3 ovarian, 86.3%. Further, the growth in the experiment with IGROV1 ovarian is 81.1%; in the experiment on OVCAR-3 ovarian, 87.7%; in the experiment with HS 578T breast it was 91.5%; with NCI/ADR-RES ovarian, 83.1%.
